Data published in PubChem BioAssay (EPA / NIEHS).
Activity calls are given as the source filed them. The calls were made as follows: active = hit-call score of the fitted dose curve at least 0.9, where 1 is the maximum; inactive = score below 0.9.

Biological target: Nuclear respiratory factor 1 (Homo sapiens) (UniProt Q16656)
Experiment: ATG_NRF1_CIS: Attagene CIS-FACTORIAL HepG2 Assay for human Nuclear Respiratory Factor 1 (NRF1) Orphan Gene (AID 2282987)
Conditions: HepG2 NRF1 cis-element reporter, Attagene multiplex; actives raise or lower the signal
In short: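 HepG2 cells transiently transfected with multiple reporter transcription units under cis-regulatory promoter control, so endogenous transcription-factor activity is read. After 24 h compound exposure, reporter mRNA quantified by RT-PCR, fluorescent labelling, HpaI digestion and capillary electrophoresis; bidirectional fitting versus DMSO.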

Nuclear respiratory factor 1 (Homo sapiens), sequence (Q16656 whole entry, looked up): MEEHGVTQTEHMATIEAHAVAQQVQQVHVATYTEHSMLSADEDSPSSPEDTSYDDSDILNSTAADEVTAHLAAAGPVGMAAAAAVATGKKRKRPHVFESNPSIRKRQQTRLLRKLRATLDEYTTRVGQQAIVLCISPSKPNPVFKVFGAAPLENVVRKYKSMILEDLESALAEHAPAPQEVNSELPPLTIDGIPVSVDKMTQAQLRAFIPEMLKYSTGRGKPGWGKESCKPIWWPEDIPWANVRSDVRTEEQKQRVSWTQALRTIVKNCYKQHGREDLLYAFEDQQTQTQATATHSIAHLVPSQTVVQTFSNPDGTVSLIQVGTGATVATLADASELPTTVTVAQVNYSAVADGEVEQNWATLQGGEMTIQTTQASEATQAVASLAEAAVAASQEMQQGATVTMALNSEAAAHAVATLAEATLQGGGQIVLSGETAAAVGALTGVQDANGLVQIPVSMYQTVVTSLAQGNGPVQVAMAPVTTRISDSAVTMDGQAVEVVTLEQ

outcome, inactive:
O=C1CCCC(=O)O1
O=CC1CC1
O=C1C(N(CO)C(=O)NCO)N(CO)C(=O)N1CO (stereo not drawn)
CC(C)(Oc1ccc(C2CC2(Cl)Cl)cc1)C(=O)O (stereo not drawn)
CCCCCCCC[N+](C)(CCCCCCCC)CCCCCCCC
O=C(O)C(c1ccc(Cl)cc1)c1ccc(Cl)cc1
CCCNC(=O)NS(=O)(=O)c1ccc(Cl)cc1
O=S1(=O)OC(c2ccc(O)cc2)(c2ccc(O)cc2)c2ccccc21
CCOC(=O)CC(C(C)=O)C(C)=O
S=C(NC1CCCCC1)NC1CCCCC1
O=c1c2ccccc2nnn1CCl
CCOCC(=O)O
CC(C)=CCC[C@H](C)CCO
C=CC(=O)NC(C)(C)CS(=O)(=O)O
CCCOCCOCCOCCO
C1CN(SSN2CCOCC2)CCO1
C=C[Si](OC(C)=O)(OC(C)=O)OC(C)=O
CC(=O)OC(C)C
CC1(C)S[C@@H]2[C@H](NC(=O)COc3ccccc3)C(=O)N2[C@H]1C(=O)O
O=S(=O)(O)CC(O)CCl (stereo not drawn)
NNC(=O)c1cccc(C(=O)NN)c1
CC/C=C\CCOC(=O)CCCCC
COC=O
CCCc1ccc(OC)cc1
CCCCCCCC(C)=O
CCC(C)C=O (stereo not drawn)
CC(=O)OCc1ccco1
CCOc1ccc(N)c([N+](=O)[O-])c1
COC(=O)/C=C/C(C)=C\C=C\C(C)=C\C=C\C=C(C)\C=C\C=C(C)\C=C\C(=O)O
CN1C(=O)N(C)C(O)C1O (stereo not drawn)
CCN(CC#N)c1cccc(C)c1
OCCc1ccncc1
Cc1cc(C)c(C)c(C)c1
COc1cc(C)ccc1C(C)C
N#CCc1ccc(Cl)cc1Cl
C=CC=CC=CCCCCC
O=C(O)c1cc2ccccc2nc1C(=O)O
[Cl][In]([Cl])[Cl]

Test system: not listed separately
Experiment: ATG_NFI_CIS: Attagene CIS-FACTORIAL HepG2 Assay for human Nuclear Factor I (NFI) (AID 2282989)
Conditions: HepG2 cis-regulatory reporter, NFI response element transcription; actives raise or lower the signal
In short: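 HepG2 cells transiently transfected with cis-element-driven multiplexed reporter transcription units, dosed for 24 h. Reporter mRNA quantified by RT-PCR, fluorescent labelling, HpaI digestion and capillary electrophoresis; bidirectional fit versus DMSO baseline.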

outcome, inactive:
O=C1CCCC(=O)O1
O=CC1CC1
Cc1ccc(N/N=c2\c(=O)cc/c(=N/Nc3ccc(S(=O)(=O)O)cc3)c2=O)c(C)c1
O=C1C(N(CO)C(=O)NCO)N(CO)C(=O)N1CO (stereo not drawn)
CC(C)(Oc1ccc(C2CC2(Cl)Cl)cc1)C(=O)O (stereo not drawn)
CCCCCCCC[N+](C)(CCCCCCCC)CCCCCCCC
O=C(O)C(c1ccc(Cl)cc1)c1ccc(Cl)cc1
CCCNC(=O)NS(=O)(=O)c1ccc(Cl)cc1
O=S1(=O)OC(c2ccc(O)cc2)(c2ccc(O)cc2)c2ccccc21
CCOC(=O)CC(C(C)=O)C(C)=O
S=C(NC1CCCCC1)NC1CCCCC1
O=c1c2ccccc2nnn1CCl
CO[Si](OC)(OC)c1ccccc1
CCOCC(=O)O
CC(C)=CCC[C@H](C)CCO
C=CC(=O)NC(C)(C)CS(=O)(=O)O
CCCOCCOCCOCCO
C1CN(SSN2CCOCC2)CCO1
C=C[Si](OC(C)=O)(OC(C)=O)OC(C)=O
CC(=O)OC(C)C
CC1(C)S[C@@H]2[C@H](NC(=O)COc3ccccc3)C(=O)N2[C@H]1C(=O)O
O=S(=O)(O)CC(O)CCl (stereo not drawn)
NNC(=O)c1cccc(C(=O)NN)c1
CC/C=C\CCOC(=O)CCCCC
COC=O
CCCc1ccc(OC)cc1
CCCCCCCC(C)=O
CCC(C)C=O (stereo not drawn)
CC(=O)OCc1ccco1
CCOc1ccc(N)c([N+](=O)[O-])c1
COC(=O)/C=C/C(C)=C\C=C\C(C)=C\C=C\C=C(C)\C=C\C=C(C)\C=C\C(=O)O
CN1C(=O)N(C)C(O)C1O (stereo not drawn)
CCN(CC#N)c1cccc(C)c1
OCCc1ccncc1
Cc1cc(C)c(C)c(C)c1
COc1cc(C)ccc1C(C)C
N#CCc1ccc(Cl)cc1Cl
C=CC=CC=CCCCCC
O=C(O)c1cc2ccccc2nc1C(=O)O
[Cl][In]([Cl])[Cl]

Biological target: Myc proto-oncogene protein (Homo sapiens) (UniProt P01106)
Sequence (P01106 whole entry, looked up): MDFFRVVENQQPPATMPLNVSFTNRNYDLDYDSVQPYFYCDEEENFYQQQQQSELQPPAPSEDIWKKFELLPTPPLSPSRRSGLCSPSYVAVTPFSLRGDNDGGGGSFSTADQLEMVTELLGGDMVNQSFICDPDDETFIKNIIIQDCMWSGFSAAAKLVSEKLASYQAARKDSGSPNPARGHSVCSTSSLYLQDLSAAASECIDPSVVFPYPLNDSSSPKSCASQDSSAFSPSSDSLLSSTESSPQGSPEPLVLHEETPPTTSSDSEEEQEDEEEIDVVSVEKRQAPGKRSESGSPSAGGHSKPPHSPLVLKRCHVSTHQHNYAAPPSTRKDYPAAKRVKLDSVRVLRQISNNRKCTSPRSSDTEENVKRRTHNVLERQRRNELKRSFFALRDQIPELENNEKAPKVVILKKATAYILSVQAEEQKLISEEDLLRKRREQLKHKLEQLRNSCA
Experiment: ATG_Myc_CIS: Attagene CIS-FACTORIAL HepG2 Assay for human Myelocytomatosis (Myc) Proto-Oncogene Transcription Factor (AID 2282990)
Conditions: HepG2, Attagene cis-reporter transcription factor activity; actives raise or lower the signal
In short: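 Multiplexed cis-reporter transcription in HepG2 cells after 24 h chemical treatment. Reporter mRNA measured by RT-PCR and capillary electrophoresis fluorescence; activity fitted bidirectionally against DMSO control.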

outcome, inactive:
O=C1CCCC(=O)O1
O=CC1CC1
Cc1ccc(N/N=c2\c(=O)cc/c(=N/Nc3ccc(S(=O)(=O)O)cc3)c2=O)c(C)c1
O=C1C(N(CO)C(=O)NCO)N(CO)C(=O)N1CO (stereo not drawn)
CC(C)(Oc1ccc(C2CC2(Cl)Cl)cc1)C(=O)O (stereo not drawn)
CCCCCCCC[N+](C)(CCCCCCCC)CCCCCCCC
O=C(O)C(c1ccc(Cl)cc1)c1ccc(Cl)cc1
CCCNC(=O)NS(=O)(=O)c1ccc(Cl)cc1
O=S1(=O)OC(c2ccc(O)cc2)(c2ccc(O)cc2)c2ccccc21
CCOC(=O)CC(C(C)=O)C(C)=O
S=C(NC1CCCCC1)NC1CCCCC1
O=c1c2ccccc2nnn1CCl
CO[Si](OC)(OC)c1ccccc1
CCOCC(=O)O
CC(C)=CCC[C@H](C)CCO
C=CC(=O)NC(C)(C)CS(=O)(=O)O
CCCOCCOCCOCCO
C1CN(SSN2CCOCC2)CCO1
C=C[Si](OC(C)=O)(OC(C)=O)OC(C)=O
CC(=O)OC(C)C
CC1(C)S[C@@H]2[C@H](NC(=O)COc3ccccc3)C(=O)N2[C@H]1C(=O)O
O=S(=O)(O)CC(O)CCl (stereo not drawn)
NNC(=O)c1cccc(C(=O)NN)c1
CC/C=C\CCOC(=O)CCCCC
COC=O
CCCc1ccc(OC)cc1
CCCCCCCC(C)=O
CCC(C)C=O (stereo not drawn)
CC(=O)OCc1ccco1
CCOc1ccc(N)c([N+](=O)[O-])c1
COC(=O)/C=C/C(C)=C\C=C\C(C)=C\C=C\C=C(C)\C=C\C=C(C)\C=C\C(=O)O
CN1C(=O)N(C)C(O)C1O (stereo not drawn)
CCN(CC#N)c1cccc(C)c1
OCCc1ccncc1
Cc1cc(C)c(C)c(C)c1
COc1cc(C)ccc1C(C)C
N#CCc1ccc(Cl)cc1Cl
C=CC=CC=CCCCCC
O=C(O)c1cc2ccccc2nc1C(=O)O
[Cl][In]([Cl])[Cl]
